Active and inactive are the calls of the source. Rule as the data show it, unless noted: active = inhibition above about 31%; inactive = the rest.

Assay [1] in a line: HUVEC growth inhibition – cell-based, human, primary screen (AID 575;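 active = viability at or below 30% in both replicate assays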;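 also: 100% = median of untreated cell wells with 0.1% DMSO on each plate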). Conditions: HUVEC proliferation, CellTiter-Glo luminescence, 72 h; at 10 µM; stronger effect = lower value. In general terms: ATP-based viability assays read luminescence as a measure of living cells.
Assay [2] can be described thus: H69AR cell proliferation blockers – human, duplicate replicates, primary screen (AID 580;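 active = viability at or under a set limit in both replicates, limit being median viability minus 3 SD, cut at about 48% in these data, passing the limit was not always enough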;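 also: 100% = mean luminescence of untreated wells and 0% = no signal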). The conditions noted are these: H69AR lung tumor cells viability, ATP luminescence, 72 h; at 10 µM; stronger effect = lower value.
Assay [3] can be described thus: MRP1 drug-resistance reversers in H69AR cells – cell-based, doxorubicin co-treatment, pilot screen (AID 601;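 active = viability loss from added drug above about 55%, and viability with drug at most 40%, in both replicates, limit read from the data, passing the limit was not always enough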). Conditions: CellTiter-Glo, 72 h, at 10 µM; for differential viability (reversal): stronger effect = higher value.
Assay [4] can be described thus: yeast transport mutant growth inhibition pilot in 384-well plates, post-Golgi transport modulator project (AID 636). Conditions: absorbance 615 nm, about 18 h, stronger effect = higher value.
Assay [5] can be described thus: growth suppression of yeast trafficking mutant, preliminary HTS, modulators of trafficking downstream of Golgi apparatus project, 1536-format plate, OD 615 nm (AID 637; in the data active = inhibition above about 30%). The conditions noted are these: yeast transport mutant growth, absorbance 615 nm, 18 h; stronger effect = higher value.
[6] abbreviates: H69AR cells + 2 uM doxorubicin, measured here: viability with 2 uM doxorubicin, stronger effect = lower value.
The mark [7] stands for this setting: H69AR cells, compound alone cytotoxicity.

For `Cc1ccc(S(=O)(=O)NCCc2ccncc2)cc1`, the viability is 95.4% (inactive) in assay [1], 110% (inactive) in assay [2], 100% in assay [3] (setting [6]) and 110% in assay [3] (setting [7]). In assay [3] (H69AR cells + 2 uM doxorubicin), the differential viability (reversal) is 10.4% (inactive). Further, the inhibition in assay [4] is -2.47% (inactive); in assay [5], -0.16% (inactive).
Regarding `O=C(NC1CC2CCC1C2)c1ccc(CN2CCOCC2)cc1` (stereo unspecified), the viability is 99.9% (inactive) in assay [1], 96.9% (inactive) in assay [2], 93.9% in assay [3] (setting [6]) and 96.9% in assay [3] (setting [7]). In assay [3] (H69AR cells + 2 uM doxorubicin), the differential viability (reversal) was 2.98% (inactive). The inhibition in assay [4] is -2.89% (inactive); in assay [5], -2.7% (inactive).
For the molecule `Cc1ccccc1NC(=O)c1ccccc1`, the viability in assay [1] is 103% (inactive); in assay [2] it was 99.6% (inactive); in assay [3] (setting [6]), 87.8%; in assay [3] (setting [7]), 99.6%. Moreover, the differential viability (reversal) in assay [3] (H69AR cells + 2 uM doxorubicin) was 11.8% (inactive). Further, the results for the inhibition in assay [4] and in assay [5] were -5.92% (inactive) and 2.7% (inactive), respectively.
In the case of `O=S1(=O)C=C(Sc2nnc(-c3ccccc3)o2)c2ccccc21`, the viability was 42.9% (inactive) in assay [1], 1.65% (active) in assay [2], 1.27% in assay [3] (setting [6]) and 1.65% in assay [3] (setting [7]). Further, in assay [3] (H69AR cells + 2 uM doxorubicin), the differential viability (reversal) is 0.375% (inactive). The inhibition in assay [4] is 57% (active); in assay [5] it was 95.8% (active).
With `Cc1nn(-c2ccccc2)c(Cl)c1C1C(C#N)=C(N)OC2=C1C(=O)CC(C)(C)C2` (stereo unspecified), the viability was 49.1% (inactive) in assay [1], 12.2% (active) in assay [2], 84.4% in assay [3] (setting [6]) and 12.2% in assay [3] (setting [7]). For the same molecule, in assay [3] (H69AR cells + 2 uM doxorubicin), the differential viability (reversal) was -72.2% (inactive). In addition, the inhibition was -4.68% (inactive) in assay [4] and -4.29% (inactive) in assay [5].
For `CC(=O)Nc1ccc(NC2=CC(=O)CC(C)(C)C2)cc1`, the viability in assay [1] was 109% (inactive); in assay [2] it was 109% (inactive); in assay [3] (setting [6]), 85%; in assay [3] (setting [7]), 109%. In assay [3] (H69AR cells + 2 uM doxorubicin), the differential viability (reversal) was 24.2% (inactive). In addition, the inhibition in assay [4] is -3.38% (inactive); in assay [5], 5.08% (inactive).
For `COc1ccc(-c2coc3c(CN4CCCCC4)c(O)c(CN4CCCCC4)c(O)c3c2=O)cc1`, the viability in assay [1] was 76.7% (inactive); in assay [2] it was 1.48% (active); in assay [3] (setting [6]), 1.5%; in assay [3] (setting [7]), 1.48%. For the same molecule, the differential viability (reversal) in assay [3] (H69AR cells + 2 uM doxorubicin) is -0.025% (inactive). The results for the inhibition in assay [4] and in assay [5] were 0% (inactive) and 6.19% (inactive), respectively.
Consider `CCN(CC)CCCN1C(=O)C(=O)/C(=C(/O)c2ccc(C)cc2)C1c1ccccn1` (stereo unspecified), for which the viability was 98.7% (inactive) in assay [1], 91.8% (inactive) in assay [2], 93.6% in assay [3] (setting [6]) and 91.8% in assay [3] (setting [7]). Further, the differential viability (reversal) in assay [3] (H69AR cells + 2 uM doxorubicin) is -1.81% (inactive). Also, the inhibition in assay [4] is 6.4% (inactive); in assay [5] it was -4.44% (inactive).
With `O=C(CSc1nnc(-c2ccccc2)o1)N1CCc2ccccc2C1`, the viability in assay [1] is 85.3% (inactive); in assay [2], 93.1% (inactive); in assay [3] (setting [6]), 93.1%; in assay [3] (setting [7]), 93.1%. Also, in assay [3] (H69AR cells + 2 uM doxorubicin), the differential viability (reversal) is 0.04% (inactive). The inhibition in assay [4] is -4.53% (inactive); in assay [5] it was -5.24% (inactive).
Turning to `CCc1nnc(NC(=O)CSc2nnc(-c3ccoc3C)n2CC(C)C)s1`, the viability in assay [1] was 85.8% (inactive); in assay [2], 106% (inactive); in assay [3] (setting [6]) it was 93.8%; in assay [3] (setting [7]), 106%. For the same molecule, the differential viability (reversal) in assay [3] (H69AR cells + 2 uM doxorubicin) was 12.6% (inactive). The results for the inhibition in assay [4] and in assay [5] were -4.67% (inactive) and 11.3% (inactive), respectively.
Consider `CCCn1c(SCC(=O)NCc2ccco2)nc2c1c(=O)n(C)c(=O)n2C`, for which the viability in assay [1] is 87.6% (inactive); in assay [2], 94.4% (inactive); in assay [3] (setting [6]), 78.5%; in assay [3] (setting [7]), 94.4%. The differential viability (reversal) in assay [3] (H69AR cells + 2 uM doxorubicin) was 15.9% (inactive). Also, the inhibition in assay [4] was -7.87% (inactive); in assay [5], 2.38% (inactive).
For the molecule `Cc1ccccc1CN1CCN(C(=O)c2cccc(F)c2)CC1`, the viability is 94.7% (inactive) in assay [1], 101% (inactive) in assay [2], 96.9% in assay [3] (setting [6]) and 101% in assay [3] (setting [7]). In addition, the differential viability (reversal) in assay [3] (H69AR cells + 2 uM doxorubicin) was 4.51% (inactive). The results for the inhibition in assay [4] and in assay [5] were -1.87% (inactive) and -0.16% (inactive), respectively.
For `Cc1cc(NCCCn2ccnc2)n2c(nc3ccccc32)c1C#N`, the viability in assay [1] was 94% (inactive); in assay [2], 100% (inactive); in assay [3] (setting [6]), 93.3%; in assay [3] (setting [7]), 100%. For the same molecule, the differential viability (reversal) in assay [3] (H69AR cells + 2 uM doxorubicin) is 7.14% (inactive). Further, the inhibition in assay [4] was 4.29% (inactive); in assay [5], 6.51% (inactive).
As to `O=C(NCc1ccco1)c1cccc(-c2nnc(-c3ccccc3)o2)c1`, the viability in assay [1] was 59.4% (inactive); in assay [2], 85.8% (inactive); in assay [3] (setting [6]) it was 80.3%; in assay [3] (setting [7]) it was 85.8%. Moreover, the differential viability (reversal) in assay [3] (H69AR cells + 2 uM doxorubicin) is 5.49% (inactive). The results for the inhibition in assay [4] and in assay [5] were -4.8% (inactive) and 2.86% (inactive), respectively.
Consider `COc1ccc(C(F)(F)F)cc1NC(=O)c1nc2nc(C)cc(C(F)F)n2n1`, for which the viability is 94% (inactive) in assay [1], 79.9% (inactive) in assay [2], 83.7% in assay [3] (setting [6]) and 79.9% in assay [3] (setting [7]). Moreover, the differential viability (reversal) in assay [3] (H69AR cells + 2 uM doxorubicin) was -3.77% (inactive). The inhibition in assay [4] is -1.56% (inactive); in assay [5], -0.16% (inactive).
Take `COC(=O)c1ccc2c(c1)C(=O)N(C1CCCCC1)C2=O`: the viability in assay [1] was 105% (inactive); in assay [2], 104% (inactive); in assay [3] (setting [6]) it was 96.7%; in assay [3] (setting [7]), 104%. The differential viability (reversal) in assay [3] (H69AR cells + 2 uM doxorubicin) is 7.39% (inactive). For the same molecule, the values for the inhibition in assay [4] and in assay [5] were -2.93% (inactive) and 1.11% (inactive), respectively.
Turning to `COc1ccc(OC)c(NC(=O)Cc2coc3ccc(C)cc23)c1`, the viability is 76.7% (inactive) in assay [1], 82.1% (inactive) in assay [2], 78.3% in assay [3] (setting [6]) and 82.1% in assay [3] (setting [7]). For the same molecule, in assay [3] (H69AR cells + 2 uM doxorubicin), the differential viability (reversal) is 3.86% (inactive). Also, the inhibition in assay [4] is -6.05% (inactive); in assay [5], 0.48% (inactive).
As to `CCn1c(Cc2ccccc2)nnc1SCC(=O)Nc1ccc(N2CCOCC2)c(Cl)c1`, the viability in assay [1] is 101% (inactive); in assay [2] it was 93.8% (inactive); in assay [3] (setting [6]), 102%; in assay [3] (setting [7]), 93.8%. Also, in assay [3] (H69AR cells + 2 uM doxorubicin), the differential viability (reversal) was -8.62% (inactive). The inhibition was -4.67% (inactive) in assay [4] and 3.02% (inactive) in assay [5].

One may read the viability as a read-out of living cells in per cent, often relative to untreated cells. In general, inhibition refers to the relative decrease from the control value, in per cent.

Source of the values: PubChem BioAssay.
